Experimental data reported in PubChem BioAssay AID1159580 (chemical genetic matrix, 2015).
The whole screen tested about 5,500 compounds, of which about 2,000 (36%) were called active. Inconclusive results (about 18%) are left out. Cut-off read from the data, not from the text of the source: active = normalized growth mostly below about 0.91 (no sharp cut-off); inconclusive = no clear call, values can overlap the other calls; inactive = mostly above about 0.92. The list shows a part of the results.

Assay: chemical genetic growth profiling, strain panel (AID 1159580);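 note: tested at 20 µM; growth read once vehicle control cultures reached saturation at 30 °C; 1 = growth at the plate median or of vehicle wells; lower values mean less growth of the strain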
Details: S. cerevisiae deletion strains, growth OD

Measured: normalized growth

Cc1ccc2c(c1)C(N1CCN(C)CC1)=Nc1cccnc1N2
inactive: locus YAL040C, strain CLN3, stronger effect = lower value 0.99 | locus YCL061C, strain MRC1 (second series), stronger effect = lower value 0.989 | locus YDR150W, strain NUM1, stronger effect = lower value 0.986 | locus YDR363W, strain ESC2, stronger effect = lower value 1.02 | locus YER002W, strain NOP16, stronger effect = lower value 1 | locus YGR078C, strain PAC10, stronger effect = lower value 0.983 | locus YJR075W, strain HOC1, stronger effect = lower value 1 | locus YMR263W, strain SAP30, stronger effect = lower value 0.982 | locus YNL128W, strain TEP1, stronger effect = lower value 1.09 | locus YNL153C, strain GIM3, stronger effect = lower value 0.998 | locus YNL175C, strain NOP13, stronger effect = lower value 0.997 | locus YNL197C, strain WHI3, stronger effect = lower value 0.988 | locus YNL224C, strain SQS1, stronger effect = lower value 1.01 | locus YNL322C, strain KRE1, stronger effect = lower value 0.988 | locus YOR083W, strain WHI5 (second series), stronger effect = lower value 0.991

Cc1cc2c(s1)Nc1ccccc1N=C2N1CCN(C)CC1
inactive: locus YHR030C, strain SLT2, stronger effect = lower value 0.975 | locus YHR079C, strain IRE1, stronger effect = lower value 0.976 | locus YJL095W, strain BCK1, stronger effect = lower value 1.01 | locus YJR066W, strain TOR1, stronger effect = lower value 0.944 | locus YLR113W, strain HOG1, stronger effect = lower value 1.05 | locus YNL183C, strain NPR1, stronger effect = lower value 0.969 | locus YOR231W, strain MKK1, stronger effect = lower value 1 | locus YPL256C, strain CLN2, stronger effect = lower value 1.03
